# Results reported in ChEMBL document CHEMBL1961873, “Compounds: GSK PKIS; Assays: Nanosyn kinase panel” (2012).
# Assays:
# [1] = target: Rho-associated protein kinase 1 (Homo sapiens) (UniProt Q13464); conditions: at 1 µM;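 also: reported values are mean percent inhibition of ROCK1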
# [2] = target: Rho-associated protein kinase 2 (Homo sapiens) (UniProt O75116); conditions: at 0.1 µM
# [3] = target: Rho-associated protein kinase 2 (Homo sapiens) (UniProt O75116); conditions: at 1 µM
# [4] = target: Ribosomal protein S6 kinase alpha-1 (Homo sapiens) (UniProt Q15418); conditions: at 0.1 µM
# [5] = target: Ribosomal protein S6 kinase alpha-1 (Homo sapiens) (UniProt Q15418); conditions: at 1 µM
# [6] = target: Ribosomal protein S6 kinase alpha-3 (Homo sapiens) (UniProt P51812); conditions: at 0.1 µM
# [7] = target: Ribosomal protein S6 kinase alpha-3 (Homo sapiens) (UniProt P51812); conditions: at 1 µM
# [8] = target: Ribosomal protein S6 kinase alpha-2 (Homo sapiens) (UniProt Q15349); conditions: at 0.1 µM
# [9] = target: Ribosomal protein S6 kinase alpha-2 (Homo sapiens) (UniProt Q15349); conditions: at 1 µM
# [10] = target: Ribosomal protein S6 kinase alpha-6 (Homo sapiens) (UniProt Q9UK32); conditions: at 0.1 µM
# [11] = target: Ribosomal protein S6 kinase alpha-6 (Homo sapiens) (UniProt Q9UK32); conditions: at 1 µM
# [12] = target: T1, Serine/threonine-protein kinase Sgk1 (Homo sapiens) (UniProt O00141); conditions: at 0.1 µM
# T1 sequence (whole entry): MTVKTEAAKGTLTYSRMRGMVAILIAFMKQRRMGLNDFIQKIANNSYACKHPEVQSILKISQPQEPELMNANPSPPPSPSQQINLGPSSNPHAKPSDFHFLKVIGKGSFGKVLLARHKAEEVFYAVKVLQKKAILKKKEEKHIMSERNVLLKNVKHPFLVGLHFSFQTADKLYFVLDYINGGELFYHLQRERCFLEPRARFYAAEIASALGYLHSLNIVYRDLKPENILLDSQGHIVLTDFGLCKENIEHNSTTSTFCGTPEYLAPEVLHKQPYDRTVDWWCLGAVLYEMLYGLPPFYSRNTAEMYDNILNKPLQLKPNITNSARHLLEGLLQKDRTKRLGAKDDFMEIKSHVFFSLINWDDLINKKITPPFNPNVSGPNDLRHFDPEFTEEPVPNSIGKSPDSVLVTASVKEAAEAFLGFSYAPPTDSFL
# [13] = target: T1, Serine/threonine-protein kinase Sgk1 (Homo sapiens); conditions: at 1 µM
# [14] = target: T2, Serine/threonine-protein kinase Sgk2 (Homo sapiens) (UniProt Q9HBY8); conditions: at 0.1 µM
# T2 sequence (whole entry): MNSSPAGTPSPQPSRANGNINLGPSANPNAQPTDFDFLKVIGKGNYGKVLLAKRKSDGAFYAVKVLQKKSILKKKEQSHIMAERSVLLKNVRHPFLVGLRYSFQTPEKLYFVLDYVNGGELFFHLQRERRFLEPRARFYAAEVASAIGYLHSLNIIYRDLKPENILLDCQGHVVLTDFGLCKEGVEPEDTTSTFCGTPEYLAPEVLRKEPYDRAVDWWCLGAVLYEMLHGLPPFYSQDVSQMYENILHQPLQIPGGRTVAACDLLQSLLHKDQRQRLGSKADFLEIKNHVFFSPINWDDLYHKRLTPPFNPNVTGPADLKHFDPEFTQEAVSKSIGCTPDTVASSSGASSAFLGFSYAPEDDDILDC
# [15] = target: T2, Serine/threonine-protein kinase Sgk2 (Homo sapiens); conditions: at 1 µM
# [16] = target: T3, Serine/threonine-protein kinase Sgk3 (Homo sapiens) (UniProt Q96BR1); conditions: at 0.1 µM
# T3 sequence (whole entry): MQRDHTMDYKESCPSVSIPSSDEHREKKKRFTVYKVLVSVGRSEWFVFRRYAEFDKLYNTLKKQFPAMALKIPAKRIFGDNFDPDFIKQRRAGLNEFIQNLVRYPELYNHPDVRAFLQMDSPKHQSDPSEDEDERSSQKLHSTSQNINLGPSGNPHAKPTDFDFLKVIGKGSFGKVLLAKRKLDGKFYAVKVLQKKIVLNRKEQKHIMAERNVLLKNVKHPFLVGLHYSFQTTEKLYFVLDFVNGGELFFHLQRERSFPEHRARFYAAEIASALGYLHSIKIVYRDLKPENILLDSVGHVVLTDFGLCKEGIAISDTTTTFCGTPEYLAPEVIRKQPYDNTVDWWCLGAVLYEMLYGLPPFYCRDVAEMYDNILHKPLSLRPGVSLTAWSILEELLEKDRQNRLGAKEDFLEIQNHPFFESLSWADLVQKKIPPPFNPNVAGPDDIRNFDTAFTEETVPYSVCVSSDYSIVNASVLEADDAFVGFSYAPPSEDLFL
# [17] = target: T3, Serine/threonine-protein kinase Sgk3 (Homo sapiens); conditions: at 1 µM
# [18] = target: 5'-AMP-activated protein kinase catalytic subunit alpha-1 (Homo sapiens) (UniProt Q13131); conditions: at 0.1 µM
# [19] = target: 5'-AMP-activated protein kinase catalytic subunit alpha-1 (Homo sapiens) (UniProt Q13131); conditions: at 1 µM
# [20] = target: 5'-AMP-activated protein kinase catalytic subunit alpha-2 (Homo sapiens) (UniProt P54646); conditions: at 0.1 µM;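 also: mean inhibition measured on the AMPK complex of alpha2, beta1 and gamma1 subunits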
# Sequence of 5'-AMP-activated protein kinase catalytic subunit alpha-2 (Homo sapiens) (P54646 whole entry, looked up): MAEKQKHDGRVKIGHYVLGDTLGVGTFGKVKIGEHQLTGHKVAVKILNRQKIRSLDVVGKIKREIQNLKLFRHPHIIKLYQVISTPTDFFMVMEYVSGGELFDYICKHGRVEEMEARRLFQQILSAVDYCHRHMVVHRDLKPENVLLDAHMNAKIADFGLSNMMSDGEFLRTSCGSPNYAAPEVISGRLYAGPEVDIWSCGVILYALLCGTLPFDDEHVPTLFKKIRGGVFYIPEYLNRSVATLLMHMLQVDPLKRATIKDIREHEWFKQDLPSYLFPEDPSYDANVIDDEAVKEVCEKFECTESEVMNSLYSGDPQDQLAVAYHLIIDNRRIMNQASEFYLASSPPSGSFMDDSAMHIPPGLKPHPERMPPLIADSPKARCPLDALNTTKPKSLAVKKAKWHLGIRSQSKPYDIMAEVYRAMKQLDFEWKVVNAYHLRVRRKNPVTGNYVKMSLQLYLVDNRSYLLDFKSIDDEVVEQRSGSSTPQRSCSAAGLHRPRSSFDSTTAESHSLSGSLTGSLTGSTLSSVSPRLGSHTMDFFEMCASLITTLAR
# Sequence of Ribosomal protein S6 kinase alpha-1 (Homo sapiens) (Q15418 whole entry): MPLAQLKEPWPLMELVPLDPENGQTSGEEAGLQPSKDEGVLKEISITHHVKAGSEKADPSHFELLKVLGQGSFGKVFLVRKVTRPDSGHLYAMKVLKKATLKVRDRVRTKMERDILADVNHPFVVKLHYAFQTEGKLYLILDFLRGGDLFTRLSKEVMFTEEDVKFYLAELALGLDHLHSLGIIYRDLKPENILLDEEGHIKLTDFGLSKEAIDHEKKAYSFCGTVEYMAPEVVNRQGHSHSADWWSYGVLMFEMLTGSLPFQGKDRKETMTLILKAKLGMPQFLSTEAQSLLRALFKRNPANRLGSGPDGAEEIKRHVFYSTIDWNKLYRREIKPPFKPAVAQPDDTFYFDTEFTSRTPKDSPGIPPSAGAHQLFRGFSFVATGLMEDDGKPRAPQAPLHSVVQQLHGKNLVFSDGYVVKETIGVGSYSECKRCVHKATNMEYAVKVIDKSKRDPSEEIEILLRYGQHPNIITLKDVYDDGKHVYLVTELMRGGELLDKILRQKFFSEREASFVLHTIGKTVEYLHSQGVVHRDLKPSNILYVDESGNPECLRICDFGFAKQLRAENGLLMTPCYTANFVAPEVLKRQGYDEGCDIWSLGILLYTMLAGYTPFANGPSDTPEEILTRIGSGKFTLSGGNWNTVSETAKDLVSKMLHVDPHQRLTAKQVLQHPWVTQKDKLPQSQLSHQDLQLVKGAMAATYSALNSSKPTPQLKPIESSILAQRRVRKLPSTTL
# Sequence of Ribosomal protein S6 kinase alpha-3 (Homo sapiens) (P51812 whole entry): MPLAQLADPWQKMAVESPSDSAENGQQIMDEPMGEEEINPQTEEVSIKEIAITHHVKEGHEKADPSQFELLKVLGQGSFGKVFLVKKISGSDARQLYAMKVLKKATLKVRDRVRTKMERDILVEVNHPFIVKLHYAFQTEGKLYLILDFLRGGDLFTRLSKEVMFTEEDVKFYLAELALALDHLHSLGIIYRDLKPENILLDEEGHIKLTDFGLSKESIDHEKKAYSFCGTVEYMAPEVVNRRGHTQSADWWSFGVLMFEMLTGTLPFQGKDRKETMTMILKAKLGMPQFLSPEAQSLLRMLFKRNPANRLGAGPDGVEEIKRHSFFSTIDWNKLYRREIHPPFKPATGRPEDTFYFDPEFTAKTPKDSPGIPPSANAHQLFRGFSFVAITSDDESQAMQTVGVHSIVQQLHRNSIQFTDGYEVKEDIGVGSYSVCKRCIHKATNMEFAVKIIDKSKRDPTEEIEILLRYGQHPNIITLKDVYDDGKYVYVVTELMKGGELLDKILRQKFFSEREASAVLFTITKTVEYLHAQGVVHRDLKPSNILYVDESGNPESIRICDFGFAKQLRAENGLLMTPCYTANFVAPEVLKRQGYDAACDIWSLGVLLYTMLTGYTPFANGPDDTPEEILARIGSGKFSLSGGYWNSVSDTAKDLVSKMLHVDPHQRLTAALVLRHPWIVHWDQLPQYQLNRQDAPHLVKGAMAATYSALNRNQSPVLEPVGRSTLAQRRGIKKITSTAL
# Sequence of Ribosomal protein S6 kinase alpha-2 (Homo sapiens) (Q15349 whole entry): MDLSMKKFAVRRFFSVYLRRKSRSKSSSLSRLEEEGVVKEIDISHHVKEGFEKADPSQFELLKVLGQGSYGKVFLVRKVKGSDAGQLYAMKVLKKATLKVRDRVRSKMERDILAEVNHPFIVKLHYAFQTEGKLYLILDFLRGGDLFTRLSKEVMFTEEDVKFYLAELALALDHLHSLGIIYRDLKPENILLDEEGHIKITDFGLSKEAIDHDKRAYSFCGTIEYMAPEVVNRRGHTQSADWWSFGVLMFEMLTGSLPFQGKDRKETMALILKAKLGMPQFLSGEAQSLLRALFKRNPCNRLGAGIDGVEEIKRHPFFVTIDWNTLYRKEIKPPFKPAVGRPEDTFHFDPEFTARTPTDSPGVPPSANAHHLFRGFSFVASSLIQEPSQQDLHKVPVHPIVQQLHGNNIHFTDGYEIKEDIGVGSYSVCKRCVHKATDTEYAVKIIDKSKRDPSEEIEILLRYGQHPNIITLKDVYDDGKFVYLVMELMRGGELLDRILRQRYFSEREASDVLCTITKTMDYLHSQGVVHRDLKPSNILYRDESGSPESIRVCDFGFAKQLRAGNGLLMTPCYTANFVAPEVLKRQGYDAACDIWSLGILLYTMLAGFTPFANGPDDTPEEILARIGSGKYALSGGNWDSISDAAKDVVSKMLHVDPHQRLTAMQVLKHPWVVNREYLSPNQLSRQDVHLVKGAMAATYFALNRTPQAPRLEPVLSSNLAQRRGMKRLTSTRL
# Sequence of 5'-AMP-activated protein kinase catalytic subunit alpha-1 (Homo sapiens) (Q13131 whole entry, looked up): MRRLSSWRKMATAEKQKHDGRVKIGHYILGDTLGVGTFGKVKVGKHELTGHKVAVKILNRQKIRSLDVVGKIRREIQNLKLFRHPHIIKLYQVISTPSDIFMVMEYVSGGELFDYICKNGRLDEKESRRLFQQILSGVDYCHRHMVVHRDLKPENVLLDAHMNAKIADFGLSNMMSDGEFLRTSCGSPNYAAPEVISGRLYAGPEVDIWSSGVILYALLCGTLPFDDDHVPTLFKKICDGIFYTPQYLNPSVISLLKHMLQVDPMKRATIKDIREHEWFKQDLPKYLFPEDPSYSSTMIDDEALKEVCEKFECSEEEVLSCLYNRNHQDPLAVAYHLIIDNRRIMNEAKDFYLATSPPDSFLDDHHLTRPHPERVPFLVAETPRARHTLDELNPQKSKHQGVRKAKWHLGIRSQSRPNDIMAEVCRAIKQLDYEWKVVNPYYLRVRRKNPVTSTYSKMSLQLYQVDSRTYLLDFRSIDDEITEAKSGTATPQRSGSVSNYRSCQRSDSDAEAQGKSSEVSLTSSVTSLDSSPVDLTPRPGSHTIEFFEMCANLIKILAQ
# Sequence of Rho-associated protein kinase 1 (Homo sapiens) (Q13464 2-1354 limits assumed): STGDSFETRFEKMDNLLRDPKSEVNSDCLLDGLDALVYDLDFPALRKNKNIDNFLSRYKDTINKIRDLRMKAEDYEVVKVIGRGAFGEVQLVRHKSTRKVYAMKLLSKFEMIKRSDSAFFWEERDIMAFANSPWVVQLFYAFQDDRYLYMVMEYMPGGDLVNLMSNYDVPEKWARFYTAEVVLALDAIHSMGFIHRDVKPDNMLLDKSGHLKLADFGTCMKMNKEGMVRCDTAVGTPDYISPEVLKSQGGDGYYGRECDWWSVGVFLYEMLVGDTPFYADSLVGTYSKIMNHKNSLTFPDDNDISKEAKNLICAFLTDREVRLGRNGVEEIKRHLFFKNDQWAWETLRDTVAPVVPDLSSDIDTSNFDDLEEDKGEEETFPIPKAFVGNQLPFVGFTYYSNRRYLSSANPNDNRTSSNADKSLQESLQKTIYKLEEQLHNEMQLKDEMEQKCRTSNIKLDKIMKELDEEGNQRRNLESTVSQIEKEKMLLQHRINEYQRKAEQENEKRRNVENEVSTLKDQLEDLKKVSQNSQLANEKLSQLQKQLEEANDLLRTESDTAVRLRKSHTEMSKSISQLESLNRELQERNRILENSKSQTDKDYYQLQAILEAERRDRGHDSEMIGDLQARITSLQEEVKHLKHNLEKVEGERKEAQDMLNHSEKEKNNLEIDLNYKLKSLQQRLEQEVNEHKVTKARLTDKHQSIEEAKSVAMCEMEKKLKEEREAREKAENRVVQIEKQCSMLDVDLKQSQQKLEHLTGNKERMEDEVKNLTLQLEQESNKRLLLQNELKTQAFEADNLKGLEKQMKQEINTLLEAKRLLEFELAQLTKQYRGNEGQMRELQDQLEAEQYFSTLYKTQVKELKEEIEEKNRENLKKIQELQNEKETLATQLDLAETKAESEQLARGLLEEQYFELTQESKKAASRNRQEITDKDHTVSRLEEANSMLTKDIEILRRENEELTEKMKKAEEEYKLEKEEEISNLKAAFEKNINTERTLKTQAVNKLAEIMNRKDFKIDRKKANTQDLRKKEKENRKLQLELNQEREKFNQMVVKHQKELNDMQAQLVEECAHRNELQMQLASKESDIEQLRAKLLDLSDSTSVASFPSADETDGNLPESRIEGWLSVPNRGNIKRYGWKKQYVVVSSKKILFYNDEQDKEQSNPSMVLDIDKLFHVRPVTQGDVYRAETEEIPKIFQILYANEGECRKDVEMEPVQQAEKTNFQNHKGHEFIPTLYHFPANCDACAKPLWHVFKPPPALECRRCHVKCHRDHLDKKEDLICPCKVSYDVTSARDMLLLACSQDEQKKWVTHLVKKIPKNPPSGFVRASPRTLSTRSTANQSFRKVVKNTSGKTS
Structure (SMILES),inhibition [1] [%],inhibition [2] [%],inhibition [3] [%],inhibition [4] [%],inhibition [5] [%],inhibition [6] [%],inhibition [7] [%],inhibition [8] [%],inhibition [9] [%],inhibition [10] [%],inhibition [11] [%],inhibition [12] [%],inhibition [13] [%],inhibition [14] [%],inhibition [15] [%],inhibition [16] [%],inhibition [17] [%],inhibition [18] [%],inhibition [19] [%],inhibition [20] [%]
Cc1ccc(NC(=O)CC2CC2)cc1-c1ccc(C(=O)NCC2CC2)cc1,2.07,3.27,5.25,1.91,2.35,0.73,1.14,1.88,2.04,1.16,1,2.06,4.1,4.31,1.34,2.72,0.18,1.98,3.58,1
N#Cc1cccc(Nc2nccc(-c3cnn4ncccc34)n2)c1,5.33,3.28,12.4,2.54,7.07,0.17,4.03,2.01,4.16,1.51,8.8,2.22,10.4,4.89,5.14,5.14,7.33,2.67,10.4,2.03
C[C@@H](Oc1cc(-n2cnc3ccc(OC[C@@H](O)CO)cc32)sc1C(N)=O)c1ccccc1Cl,1.42,-0.36,0.84,0.36,3.32,1.35,5.89,-0.54,3.27,-0.4,12.7,1.2,0.68,1.68,2.9,-1.63,0.55,0.18,5.73,0.26
COc1cc2ncnc(Nc3ccc4c(cnn4Cc4ccccc4)c3)c2cc1OC,6.38,2.52,7.05,0.76,2.15,0.6,2.23,2.97,3.65,1.46,1.92,2.26,1.9,1.23,-1.13,2.62,1.35,1.38,3.13,5.92
COc1cccc(-n2ncc3c(N/N=C/c4ccc(C)cc4)ncnc32)c1,4.15,3.08,5.34,2.5,6.59,0.75,5.14,3.75,4.8,0.68,3.14,0.12,3.62,1.23,2.8,3.8,2.61,1.9,6.98,7.16
Oc1cccc(-c2nc(-c3ccccc3)[nH]c2-c2ccncc2)c1,1.51,3.56,6.34,2.58,3.62,1.36,2.76,1.27,3.22,2.27,2.67,0.98,4.8,1.32,4.97,3.71,1.35,2.62,3.13,3.23
NS(=O)(=O)c1cccc(Nc2cc(-c3ccc(F)cc3)n[nH]2)c1,3.34,3.4,8.75,3.22,7.2,2.09,5.61,2.21,4.15,1.89,4.03,3.81,7.2,3.76,8.09,3.81,7.42,3.82,14.4,2.4
COC(=O)c1ccc2c(c1)C(=Cc1cc(Br)c(O)c(Br)c1)C(=O)N2,1.74,1.52,3.89,1.5,6.51,1.97,4.23,3.99,6.79,2.52,7.3,1.67,5.36,5.27,12.1,3.08,3.5,2.71,6.28,8.21
CN(C)CCCn1c(-c2nonc2N)nc2cnccc21,32.8,11.6,45.3,2.28,11.8,1.45,6.61,4.55,16.4,1.79,4.47,2.27,4.15,2.98,2.34,2.21,3.38,2.93,2.04,3.05
O=C(Nc1ccc(Oc2ccc3[nH]c(NC(=O)c4ccco4)nc3c2)cc1)Nc1cc(C(F)(F)F)ccc1F,26.5,4.21,31.3,1.39,10.2,1.5,6.22,5.27,35.7,0.96,3.95,0.67,-0.62,0.44,2.52,0.1,-0.97,1.07,2.39,1.95
FC(F)(F)c1ccc(-c2nn3ncccc3c2-c2ccnc(Nc3ccc4c(c3)OCCO4)n2)cc1,2.51,4.66,8.18,1.49,3.18,2.19,5.4,-0.87,0.6,-0.08,0.72,9.07,10.2,5.69,10.8,7.48,12.9,1.3,4.07,5.75
CCOc1nccc2c1nc(-c1nonc1N)n2CC,10.8,4.9,23.1,5.34,30,3.74,17.1,5.7,27.9,1.8,4.02,4.63,8.95,4.13,12.7,6.9,15.9,3.1,7.14,2.19
Cc1cc(-c2ccccn2)cc(C)c1/C=C/c1cncc(-c2nn[nH]n2)c1,2.97,1.11,3.33,-1.27,1.85,-0.57,1.01,0.4,1.84,-1.04,1.31,0.67,1.66,3.28,-0.92,4.48,2.45,0.33,3.53,6.43
O=S(=O)(CCOCc1ccc(-c2ccc3ncnc(Nc4ccc(OCc5cccc(F)c5)c(Cl)c4)c3c2)o1)c1ccccc1,3.68,1.09,6.38,-1.65,1.43,-0.82,1.23,-0.87,1.09,-1.59,-0.62,1.34,2.27,3.28,-0.92,3.38,1.38,-0.69,1.2,4.55
Cc1ccc(O)cc1Nc1ccnc2ccc(S(C)(=O)=O)cc12,1.52,4.28,5.46,2.4,0.29,0.8,1.28,3.52,3.02,2.13,1.9,3.76,6.8,4.31,4.71,4.36,5.21,2.21,5.69,3.06
Nc1ccc(C#Cc2cncnc2Nc2ccc(OCc3cccc(F)c3)c(Cl)c2)cc1,2.72,1.93,1.92,1.19,1.59,0.98,1.75,1.56,3.21,0.9,0.51,1.87,2.62,4.82,3.04,2.22,2.3,1.54,2.87,-0.27
CCS(=O)(=O)c1ccc(OC)c(Nc2nccc(N(C)c3ccc4c(C)n[nH]c4c3)n2)c1,2.51,2.12,4.04,-0.57,3.78,-0.28,0.94,-0.47,1.56,-1.99,-0.55,2.43,2.8,4.15,2.6,3.28,1.75,1.93,2.62,2.9
OCc1ccc(-c2nc(-c3ccccn3)c(-c3ccc4c(c3)OCO4)[nH]2)cc1,2.25,3.74,1.44,1.38,0.67,0.79,0.24,2.72,3.66,1.53,2.9,3.65,0.91,1.37,1.29,3.28,2.86,3.68,2.81,2.09
COc1cc(Nc2nccc(-c3cnn4ncccc34)n2)cc(OC)c1,8.16,2.33,15,1.35,3.27,1.72,4.75,1.42,5.35,0.97,6.06,2.68,4.34,1.68,-0.04,1.95,2.1,3.39,16.7,0.99
NS(=O)(=O)c1ccc(-c2cc3ccncc3cc2OCc2ccccc2)cc1,4.04,2.48,6.37,1.11,3.06,-0.24,0.92,0.22,2.19,-0.43,0.34,2.5,2.69,1.44,-1.22,0.75,2.72,2.82,3.15,0.66
CN1CCN(C(=O)c2ccc(NC(=O)Nc3ccc(N(C)c4ccnc(Nc5ccc(CS(C)(=O)=O)cc5)n4)cc3)cc2)CC1,18.7,11.3,52,0.85,2.5,0.47,2.98,2.14,4.07,2.06,5.11,0.94,3.35,1.96,7.04,2.75,1.79,2.09,5.52,3.27
Cc1ccc2c(-c3ccnc(Nc4ccc5c(c4)OCCO5)n3)c(-c3ccc(C(F)(F)F)cc3)nn2n1,1.22,0.44,1.89,0.91,0.79,1.19,1.86,1.06,1.53,-0.18,0.44,0.85,1.65,-0.62,-1.7,0.16,-1.14,0.51,3.23,0.13
